Bioassay records (PubChem)
An excerpt weighted towards active compounds, which were near 1.5% of everything screened.
TcdB GH inh = inhibitors of Clostridioides difficile toxin B glycohydrolase | TcdB glycohydrolase enzymatic assay, plate reader | P18177 | 350,000 compounds, 0.24% hits | inhibition, % at 9.99 µM; in the data active = inhibition above about 10%
Target sequence (P18177 whole entry, looked up): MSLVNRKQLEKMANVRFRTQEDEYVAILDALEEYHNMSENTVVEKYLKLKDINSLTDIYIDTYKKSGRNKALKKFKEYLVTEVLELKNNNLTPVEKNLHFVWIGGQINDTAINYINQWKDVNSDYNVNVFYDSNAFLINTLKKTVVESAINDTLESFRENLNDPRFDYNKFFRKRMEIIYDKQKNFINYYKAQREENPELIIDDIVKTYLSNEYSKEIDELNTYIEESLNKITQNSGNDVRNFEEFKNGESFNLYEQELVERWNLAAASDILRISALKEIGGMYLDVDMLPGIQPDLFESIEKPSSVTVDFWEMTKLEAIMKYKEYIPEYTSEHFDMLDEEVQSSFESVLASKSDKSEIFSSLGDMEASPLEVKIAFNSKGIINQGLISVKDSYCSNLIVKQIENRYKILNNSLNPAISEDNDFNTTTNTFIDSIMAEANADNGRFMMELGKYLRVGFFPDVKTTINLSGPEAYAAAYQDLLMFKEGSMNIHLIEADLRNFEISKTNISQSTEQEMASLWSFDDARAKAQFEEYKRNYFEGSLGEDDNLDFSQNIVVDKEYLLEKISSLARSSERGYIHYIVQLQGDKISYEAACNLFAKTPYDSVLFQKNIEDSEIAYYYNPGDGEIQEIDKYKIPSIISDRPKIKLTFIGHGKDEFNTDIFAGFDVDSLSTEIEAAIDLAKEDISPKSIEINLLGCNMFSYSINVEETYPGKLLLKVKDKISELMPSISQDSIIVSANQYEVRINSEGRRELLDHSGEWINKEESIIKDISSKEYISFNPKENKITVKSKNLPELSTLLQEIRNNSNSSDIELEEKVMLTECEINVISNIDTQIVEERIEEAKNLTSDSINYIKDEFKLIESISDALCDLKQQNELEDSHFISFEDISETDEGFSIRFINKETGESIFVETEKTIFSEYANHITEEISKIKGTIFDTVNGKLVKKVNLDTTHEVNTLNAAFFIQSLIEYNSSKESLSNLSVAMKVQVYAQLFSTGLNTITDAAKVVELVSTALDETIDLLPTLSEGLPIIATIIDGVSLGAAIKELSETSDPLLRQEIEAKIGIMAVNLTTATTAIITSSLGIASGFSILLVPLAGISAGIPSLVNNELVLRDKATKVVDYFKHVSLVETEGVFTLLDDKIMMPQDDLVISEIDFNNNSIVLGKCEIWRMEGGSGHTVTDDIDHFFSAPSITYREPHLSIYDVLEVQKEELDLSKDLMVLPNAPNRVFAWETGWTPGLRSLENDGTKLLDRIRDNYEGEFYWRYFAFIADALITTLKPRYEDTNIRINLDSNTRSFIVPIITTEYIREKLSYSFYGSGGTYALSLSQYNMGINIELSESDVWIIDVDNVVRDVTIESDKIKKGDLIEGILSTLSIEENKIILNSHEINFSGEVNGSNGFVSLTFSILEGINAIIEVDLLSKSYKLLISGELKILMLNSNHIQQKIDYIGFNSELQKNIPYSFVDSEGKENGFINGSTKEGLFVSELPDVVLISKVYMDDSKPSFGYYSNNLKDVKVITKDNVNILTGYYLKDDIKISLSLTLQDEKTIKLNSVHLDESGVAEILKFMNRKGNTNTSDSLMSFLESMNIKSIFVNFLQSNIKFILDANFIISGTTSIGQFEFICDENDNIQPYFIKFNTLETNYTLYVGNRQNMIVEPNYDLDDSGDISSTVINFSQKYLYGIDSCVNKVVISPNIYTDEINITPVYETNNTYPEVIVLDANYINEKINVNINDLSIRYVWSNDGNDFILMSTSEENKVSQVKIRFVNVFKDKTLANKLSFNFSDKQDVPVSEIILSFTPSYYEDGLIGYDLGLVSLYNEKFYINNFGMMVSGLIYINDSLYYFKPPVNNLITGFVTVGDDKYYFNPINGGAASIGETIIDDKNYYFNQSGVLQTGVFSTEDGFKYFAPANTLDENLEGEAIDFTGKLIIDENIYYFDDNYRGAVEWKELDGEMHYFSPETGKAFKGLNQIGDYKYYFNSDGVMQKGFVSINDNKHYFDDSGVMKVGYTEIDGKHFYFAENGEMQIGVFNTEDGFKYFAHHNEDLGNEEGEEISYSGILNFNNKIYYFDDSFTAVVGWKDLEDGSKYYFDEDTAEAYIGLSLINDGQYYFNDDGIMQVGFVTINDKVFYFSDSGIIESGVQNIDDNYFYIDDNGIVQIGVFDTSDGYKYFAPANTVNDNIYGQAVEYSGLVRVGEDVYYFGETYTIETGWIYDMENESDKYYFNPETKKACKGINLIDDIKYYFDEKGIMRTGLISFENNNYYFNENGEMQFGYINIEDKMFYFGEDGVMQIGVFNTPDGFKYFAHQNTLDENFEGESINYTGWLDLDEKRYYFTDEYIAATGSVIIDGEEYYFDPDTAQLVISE
PriA SSB inh = blocks PriA binding to SSB C-terminal tail; AlphaScreen SSBct-PriA binding, biotinylated peptide; inhibition, % at 33 µM; 430,000 compounds, 0.6% hits; AID 1272365; in the data active = inhibition mostly above about 37%, no sharp cut-off; inactive = mostly below about 20%;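 note: plate controls were negative control peptide for no effect and reference peptide for full effect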
CCHF vOTU inh = CCHFV vOTU protease inhibition; Pep-AMC fluorescence; 370,000 compounds, 0.55% hits; inhibition, % at 11.5 µM; in the data active = inhibition above about 30%; note: 0% = vehicle wells with enzyme and 100% = no enzyme wells
PrPC surface inh = reduces human prion protein on the cell surface | 370,000 compounds, 0.43% hits | cell surface PrPC, TR-FRET read-out | inhibition, % at 13.8 µM; in the data active = inhibition above about 24%; note: 0% = median of the test wells and 100% = reference compound wells
BH1578 lux ind = induces V. cholerae light production without autoinducers | AID 588436 | activation, % at 18.7 µM | 350,000 compounds, 0.16% hits | V. cholerae BH1578 lux reporter, luminescence, 6 h; in the data active = activation mostly above about 9.7%, no sharp cut-off
DUSP3 inh = inhibitors of human VHR1 phosphatase (DUSP3) | AID 1654 | recombinant VHR phosphatase, pNPP absorbance | inhibition, % at 13.3 µM | 290,000 compounds, 0.52% hits; in the data active = inhibition above about 50%
PrPC confirm = cell surface PrPC inhibition, TR-FRET confirmation; inhibition, % at 13.8 µM; shares compounds with PrPC surface inh; 1,500 compounds, 65% hits; cell surface PrPC level; in the data active = inhibition above about 25%
LD9 tox = kills or reduces viability of LD9 cells in PrPc counter-screen | shares compounds with PrPC surface inh | LD9 cells cytotoxicity, luminescence viability | inhibition, % at 13.8 µM | 1,500 compounds, 29% hits; in the data active = inhibition above about 9.5%
An asterisk follows results filed as active; i = inactive; · = not tested or not shown.

SMILES	TcdB GH inh	PriA SSB inh	CCHF vOTU inh	PrPC surface inh	BH1578 lux ind	DUSP3 inh	PrPC confirm	LD9 tox
CC[C@H]1CN2CCc3cc(OC)c(OC)cc3C2C[C@@H]1C[C@H]1NCCc2cc(OC)c(OC)cc21 (some centres undefined)	1	5	-6	92*	i	·	98*	50*
Cc1oncc1C(=O)Nc1cccc(-c2cnc3n2CCC3)c1	·	-1	·	·	·	·	·	·
Cc1ccc(Cn2c(SCC(=O)N3CC(=O)Nc4ccccc43)nc3ccccc3c2=O)cc1	0	-19	5	29*	0	-27	45*	-2
CCc1ccc(NC(=O)c2nc(S(=O)(=O)Cc3ccccc3)ncc2Cl)cc1	-1	·	14	64*	i	-3	24	96*
O=C(/C=C\c1ccc2c(c1)OCO2)N1CCN(Cc2nc(-c3cccs3)cs2)CC1	·	13	·	·	·	·	·	·
CC1Cc2ccccc2N1C(=O)COC(=O)c1ccco1 (centres undefined)	1	·	9	-2	0	·	·	·
Cc1ccccc1Cn1cc(NC(=O)c2cc(-c3ccco3)on2)cn1	0	-16	-5	30*	i	-10	16	5
O=C(Cc1cccnc1)N1CC(n2cc(COc3ccccc3)nn2)C1	·	-14	·	·	·	·	·	·
Nc1ncnc2c1ccn2[C@@H]1O[C@H](CO)[C@@H](O)[C@H]1O	1	-3	-3	77*	0	·	68*	94*
CC(C)C(=O)N1CCN(c2ccc(NC(=O)c3ccc([N+](=O)[O-])o3)cc2Cl)CC1	3	-12	-2	36*	0	33	11	98*
CC(=O)N1CCCc2cc(S(=O)(=O)N3CCCC(C(=O)N4CCN(c5cc(C)ccc5C)CC4)C3)ccc21 (centres undefined)	-9	-4	10	25*	0	13	21	9.3*
OCCNc1ncnc2c1c(-c1ccccc1)c(-c1ccccc1)n2Cc1ccco1	·	15	11	10	-8	10	·	·
O=C1CCc2cc(NS(=O)(=O)c3ccc(F)c(Cl)c3)ccc2N1Cc1ccccc1	·	4	·	·	·	·	·	·
CCOC(=O)Cn1c(=NC(=O)c2ccccc2I)sc2cc(S(N)(=O)=O)ccc21	·	2	·	·	·	·	·	·
COc1ccc(C(=O)Nc2ccc(-c3cn4ccsc4n3)cc2)cc1S(=O)(=O)N1CCOCC1	·	-5	-1	77*	-6	19	51*	-3
CC(C)CC(=O)Nc1ccc2c(c1)N(C(=O)c1cccs1)CCC2	·	-7	·	·	·	·	·	·
COc1cccc(NC(=O)c2nc(S(C)(=O)=O)ncc2Cl)c1	3	0	8	83*	i	12	6	94*
Cc1nc(-c2ccccc2NS(=O)(=O)C2CC2)cs1	·	-15	·	·	·	·	·	·
Cc1ccc(C(=O)Nc2nc(C(C)(C)C)cs2)s1	·	-20	14	43*	0	13	42*	-11
CC1CCc2sc(C(=O)Nc3ccc(C(N)=O)cc3)cc2C1 (centres undefined)	0	-1	10	70*	i	10	44*	0
CN(C)C(CNS(=O)(=O)c1ccc2c(c1)CCCC2)c1cccs1 (centres undefined)	·	-2	·	·	·	·	·	·
CN(C)CCOC(=O)C12CC3CC(CC(C3)C1)C2	·	-13	5	2	5	35	·	·
COc1ccc(N(C(C)C(=O)N2CCCC2)S(C)(=O)=O)cc1 (centres undefined)	1	-21	-6	50*	0	-8	0	-8
CCC1=C(CC2NCCc3ccccc32)CC2c3cc(OC)c(OC)cc3CCN2C1 (centres undefined)	-1	-3	-4	76*	11	·	83*	28*
CCc1ccccc1NC1=NCC(=O)N1Cc1ccc(OC)cc1	·	-7	-3	2	-1	20	·	·
SMILES	TcdB GH inh	PriA SSB inh	CCHF vOTU inh	PrPC surface inh	BH1578 lux ind	DUSP3 inh	PrPC confirm	LD9 tox
C[C@H](Oc1ccccc1)C(=O)NCC#CCN1CCCC1	·	-10	·	·	·	·	·	·
COc1cccc(NC(=O)CCSc2ccc3ccccc3n2)c1	·	-15	-9	68*	i	16	84*	-7
Cc1cc2cc(CNS(=O)(=O)c3ccccc3)ccc2n1C	1	16	3	35*	-1	27	29*	-5
O=C(NCC1CCN(S(=O)(=O)c2cccnc2)CC1)c1cc2ccccc2s1	·	-22	·	·	·	·	·	·
O=C(Nc1cnn(CC2CCOCC2)c1)C1CC=CCC1 (centres undefined)	·	-9	·	·	·	·	·	·
O=S(=O)(Nc1cccnc1)c1ccc(Br)c2ccccc12	0	-5	-13	36*	i	12	43*	-5
COc1cc(OC)cc(C(=O)Nc2cccc(-c3csc(NC(=O)c4cc(OC)cc(OC)c4)n3)c2)c1	·	-8	·	·	·	·	·	·
CC[C@@H]1CCC[C@@H](O)[C@@H](C)C(=O)O[C@H](C)[C@@H](C)C/C=C(C)/C(OC)=C\C(=O)N(C)C([C@@H](C)CC)C(=O)N(C)[C@@H](C(C)C)C(=O)N(C)[C@@H](COC)C(=O)N2CCC[C@H]2C(=O)N(C)[C@@H](C(C)C)C(=O)N2CCC[C@H]2C(=O)O1 (some centres undefined)	4	·	16	41*	·	·	51*	16*
Nc1cc(=O)[nH]c(SCC(=O)Nc2cccnc2Cl)n1	1	-6	-2	6	0	12	·	·
CC(=O)CSc1nc(-c2cccs2)c(C#N)c(=O)[nH]1	0	-4	-4	91*	i	15	99*	-5
O=C(NCCc1c[nH]c2ccccc12)NC1CC(=O)N(c2ccc(Cl)cc2)C1 (centres undefined)	·	8	·	·	·	·	·	·
CCN1CCc2c(sc(NC(=O)c3ccc(S(=O)(=O)N4CCCCCC4)cc3)c2C(=O)NC)C1	1	-14	17	52*	-1	-9	-24	-3
CCCCOCCCNc1ncnc2c1[nH]c1ccccc12	·	-9	-3	31*	i	-2	24*	17*
CC(=O)Nc1ccc(NS(=O)(=O)c2cc(S(=O)(=O)Nc3ccc(NC(C)=O)cc3)c3cccc4c3c2SC4=O)cc1	·	-3	·	·	·	·	·	·
Cc1cccc(NNC(=O)C(=O)NNc2cccc(C)c2)c1	5	-1	-2	29*	-1	5	21	-3
CC(=O)OC(C)(C)/C=C/C(=O)C(C)(O)C1[C@H](O)C[C@@]2(C)C3CC=C4C(CC[C@@H](O)C4(C)C)[C@]3(CO)C(=O)C[C@]12C (some centres undefined)	-1	-5	3	30*	-10	-13	33*	3
N#C/C(=N/Nc1ccc(OC(F)(F)F)cc1)C(N)=S	-1	·	14	26*	0	10	38*	28*
CSCCC(Nc1nc(-c2ccccc2)nc2c1oc1ccccc12)C(=O)O (centres undefined)	·	-3	·	·	·	·	·	·
c1ccc(N2CCN(c3nc(-c4ccccn4)nc4ccccc34)CC2)cc1	4	0	14	-2	i	29	·	·
Fc1ccc(-c2nc3c(Cl)cc(C(F)(F)F)cn3c2Cc2cccc(F)c2)cc1	1	·	-3	2	·	·	·	·
